# The supplement of paper PMC6992640
# Test system: UCD52 (cells of a triple-negative basal-like breast cancer xenograft)
# Test: cell viability of combination (% of vehicle); higher = less cytotoxic
# Conditions: 1 µM; 72 h; partner dose: 10 nM
# Experimental: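 PDX cells were treated for 72 h with each drug at 1 µM plus carfilzomib (10 nM; 100 nM for WHIM2). Luciferase viability is expressed as percent of vehicle.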
row,SMILES,cell viability of combination
1,O=C(c1ccc(F)c(F)c1Nc1ccc(I)cc1F)N1CC(O)(C2CCCCN2)C1 (stereo not given) [Cobimetinib] + CC(C)C[C@H](NC(=O)[C@H](CCc1ccccc1)NC(=O)CN1CCOCC1)C(=O)N[C@@H](Cc1ccccc1)C(=O)N[C@@H](CC(C)C)C(=O)[C@@]1(C)CO1 [Carfilzomib],44.7
2,O=C(NN=Cc1ccc([N+](=O)[O-])o1)c1ccc(O)cc1 [Nifuroxazide] + CC(C)C[C@H](NC(=O)[C@H](CCc1ccccc1)NC(=O)CN1CCOCC1)C(=O)N[C@@H](Cc1ccccc1)C(=O)N[C@@H](CC(C)C)C(=O)[C@@]1(C)CO1 [Carfilzomib],57.6
3,COc1ccc(C[C@H](N)C(=O)N[C@@H]2[C@H](O)[C@H](n3cnc4c(N(C)C)ncnc43)O[C@@H]2CO)cc1.Cl.Cl [Puromycin dihydrochloride] + CC(C)C[C@H](NC(=O)[C@H](CCc1ccccc1)NC(=O)CN1CCOCC1)C(=O)N[C@@H](Cc1ccccc1)C(=O)N[C@@H](CC(C)C)C(=O)[C@@]1(C)CO1 [Carfilzomib],13.8
4,COc1cc(Nc2c(C#N)cnc3cc(OCCCN4CCN(C)CC4)c(OC)cc23)c(Cl)cc1Cl [Bosutinib (SKI-606)] + CC(C)C[C@H](NC(=O)[C@H](CCc1ccccc1)NC(=O)CN1CCOCC1)C(=O)N[C@@H](Cc1ccccc1)C(=O)N[C@@H](CC(C)C)C(=O)[C@@]1(C)CO1 [Carfilzomib],35.3
5,COc1ncc(-c2ccc3nccc(-c4ccnnc4)c3c2)cc1NS(=O)(=O)c1ccc(F)cc1F + CC(C)C[C@H](NC(=O)[C@H](CCc1ccccc1)NC(=O)CN1CCOCC1)C(=O)N[C@@H](Cc1ccccc1)C(=O)N[C@@H](CC(C)C)C(=O)[C@@]1(C)CO1 [Carfilzomib],17.6
6,CS(=O)(=O)CCNCc1ccc(-c2ccc3ncnc(Nc4ccc(OCc5cccc(F)c5)c(Cl)c4)c3c2)o1.Cc1ccc(S(=O)(=O)O)cc1.Cc1ccc(S(=O)(=O)O)cc1 [Lapatinib Ditosylate] + CC(C)C[C@H](NC(=O)[C@H](CCc1ccccc1)NC(=O)CN1CCOCC1)C(=O)N[C@@H](Cc1ccccc1)C(=O)N[C@@H](CC(C)C)C(=O)[C@@]1(C)CO1 [Carfilzomib],47.7
7,CCCSc1nc(NC2CC2c2ccc(F)c(F)c2)c2nnn(C3CC(OCCO)C(O)C3O)c2n1 (stereo not given) [Ticagrelor] + CC(C)C[C@H](NC(=O)[C@H](CCc1ccccc1)NC(=O)CN1CCOCC1)C(=O)N[C@@H](Cc1ccccc1)C(=O)N[C@@H](CC(C)C)C(=O)[C@@]1(C)CO1 [Carfilzomib],54.3
8,CCCCc1oc2ccccc2c1C(=O)c1cc(I)c(OCCN(CC)CC)c(I)c1.Cl [Amiodarone HCl] + CC(C)C[C@H](NC(=O)[C@H](CCc1ccccc1)NC(=O)CN1CCOCC1)C(=O)N[C@@H](Cc1ccccc1)C(=O)N[C@@H](CC(C)C)C(=O)[C@@]1(C)CO1 [Carfilzomib],63.7
9,COC(=O)NC(C(=O)N1CCCC1c1ncc(-c2ccc(-c3ccc(-c4cnc(C5CCCN5C(=O)C(NC(=O)OC)C(C)C)[nH]4)cc3)cc2)[nH]1)C(C)C (stereo not given) + CC(C)C[C@H](NC(=O)[C@H](CCc1ccccc1)NC(=O)CN1CCOCC1)C(=O)N[C@@H](Cc1ccccc1)C(=O)N[C@@H](CC(C)C)C(=O)[C@@]1(C)CO1 [Carfilzomib],60.4
10,Cc1cc(-n2c(=O)[nH]c(=O)n(C)c2=O)ccc1Oc1ccc(SC(F)(F)F)cc1 [Toltrazuril] + CC(C)C[C@H](NC(=O)[C@H](CCc1ccccc1)NC(=O)CN1CCOCC1)C(=O)N[C@@H](Cc1ccccc1)C(=O)N[C@@H](CC(C)C)C(=O)[C@@]1(C)CO1 [Carfilzomib],61
11,COCCOC(=O)C1=C(C)NC(C)=C(C(=O)OCC=Cc2ccccc2)C1c1cccc([N+](=O)[O-])c1 (stereo not given) [Cilnidipine] + CC(C)C[C@H](NC(=O)[C@H](CCc1ccccc1)NC(=O)CN1CCOCC1)C(=O)N[C@@H](Cc1ccccc1)C(=O)N[C@@H](CC(C)C)C(=O)[C@@]1(C)CO1 [Carfilzomib],63.2
12,CC(Oc1cc(-c2cnn(C3CCNCC3)c2)cnc1N)c1c(Cl)ccc(F)c1Cl [(R)-Crizotinib] + CC(C)C[C@H](NC(=O)[C@H](CCc1ccccc1)NC(=O)CN1CCOCC1)C(=O)N[C@@H](Cc1ccccc1)C(=O)N[C@@H](CC(C)C)C(=O)[C@@]1(C)CO1 [Carfilzomib],49.1
13,CO[C@@]12[C@H](COC(N)=O)C3=C(C(=O)C(C)=C(N)C3=O)N1C[C@@H]1N[C@@H]12 [Mitomycin C] + CC(C)C[C@H](NC(=O)[C@H](CCc1ccccc1)NC(=O)CN1CCOCC1)C(=O)N[C@@H](Cc1ccccc1)C(=O)N[C@@H](CC(C)C)C(=O)[C@@]1(C)CO1 [Carfilzomib],64
14,CN(C(=O)CN(CCO)CC(=O)N(C)C(C)(C)Cc1ccccc1)C(C)(C)Cc1ccccc1 [Oxethazaine] + CC(C)C[C@H](NC(=O)[C@H](CCc1ccccc1)NC(=O)CN1CCOCC1)C(=O)N[C@@H](Cc1ccccc1)C(=O)N[C@@H](CC(C)C)C(=O)[C@@]1(C)CO1 [Carfilzomib],66.5
15,CC(C)(C)Cn1c(N)nc2ccc(-c3[nH]c(C(C)(C)C)nc3-c3ccc(F)cc3)nc21.CS(=O)(=O)O.CS(=O)(=O)O + CC(C)C[C@H](NC(=O)[C@H](CCc1ccccc1)NC(=O)CN1CCOCC1)C(=O)N[C@@H](Cc1ccccc1)C(=O)N[C@@H](CC(C)C)C(=O)[C@@]1(C)CO1 [Carfilzomib],29.3
16,CCOc1cc2ncc(C#N)c(Nc3ccc(F)c(Cl)c3)c2cc1NC(=O)C=CCN(C)C [Pelitinib (EKB-569)] + CC(C)C[C@H](NC(=O)[C@H](CCc1ccccc1)NC(=O)CN1CCOCC1)C(=O)N[C@@H](Cc1ccccc1)C(=O)N[C@@H](CC(C)C)C(=O)[C@@]1(C)CO1 [Carfilzomib],40.8
17,CN1CCN(c2ccc(C(=O)/N=c3\[nH][nH]c4ccc(Cc5cc(F)cc(F)c5)cc34)c(NC3CCOCC3)c2)CC1 [Entrectinib] + CC(C)C[C@H](NC(=O)[C@H](CCc1ccccc1)NC(=O)CN1CCOCC1)C(=O)N[C@@H](Cc1ccccc1)C(=O)N[C@@H](CC(C)C)C(=O)[C@@]1(C)CO1 [Carfilzomib],45
18,C#Cc1cccc(Nc2ncnc3cc(OCCOC)c(OCCOC)cc23)c1 [Erlotinib] + CC(C)C[C@H](NC(=O)[C@H](CCc1ccccc1)NC(=O)CN1CCOCC1)C(=O)N[C@@H](Cc1ccccc1)C(=O)N[C@@H](CC(C)C)C(=O)[C@@]1(C)CO1 [Carfilzomib],49.1
19,CCc1cnn2c(NCc3ccc[n+]([O-])c3)cc(N3CCCCC3CCO)nc12 (stereo not given) + CC(C)C[C@H](NC(=O)[C@H](CCc1ccccc1)NC(=O)CN1CCOCC1)C(=O)N[C@@H](Cc1ccccc1)C(=O)N[C@@H](CC(C)C)C(=O)[C@@]1(C)CO1 [Carfilzomib],23.7
20,C=CC(=O)N1CCC(Oc2cc3c(Nc4ccc(Cl)c(Cl)c4F)ncnc3cc2OC)CC1 [Poziotinib] + CC(C)C[C@H](NC(=O)[C@H](CCc1ccccc1)NC(=O)CN1CCOCC1)C(=O)N[C@@H](Cc1ccccc1)C(=O)N[C@@H](CC(C)C)C(=O)[C@@]1(C)CO1 [Carfilzomib],28.9
21,Br.Cc1ccc(Sc2ccccc2N2CCNCC2)c(C)c1 + CC(C)C[C@H](NC(=O)[C@H](CCc1ccccc1)NC(=O)CN1CCOCC1)C(=O)N[C@@H](Cc1ccccc1)C(=O)N[C@@H](CC(C)C)C(=O)[C@@]1(C)CO1 [Carfilzomib],50.8
22,COc1cccc2c1C(=O)c1c(O)c3c(c(O)c1C2=O)C[C@@](O)(C(C)=O)C[C@@H]3O[C@H]1C[C@H](N)[C@H](O)[C@H](C)O1.Cl [Daunorubicin HCl] + CC(C)C[C@H](NC(=O)[C@H](CCc1ccccc1)NC(=O)CN1CCOCC1)C(=O)N[C@@H](Cc1ccccc1)C(=O)N[C@@H](CC(C)C)C(=O)[C@@]1(C)CO1 [Carfilzomib],17.1
23,CCOC(=O)c1c(CSc2ccccc2)n(C)c2cc(Br)c(O)c(CN(C)C)c12.Cl [Arbidol HCl] + CC(C)C[C@H](NC(=O)[C@H](CCc1ccccc1)NC(=O)CN1CCOCC1)C(=O)N[C@@H](Cc1ccccc1)C(=O)N[C@@H](CC(C)C)C(=O)[C@@]1(C)CO1 [Carfilzomib],58.5
24,CC(C)c1nc(CN(C)C(=O)NC(C(=O)NC(Cc2ccccc2)CC(O)C(Cc2ccccc2)NC(=O)OCc2cncs2)C(C)C)cs1 (stereo not given) [Ritonavir] + CC(C)C[C@H](NC(=O)[C@H](CCc1ccccc1)NC(=O)CN1CCOCC1)C(=O)N[C@@H](Cc1ccccc1)C(=O)N[C@@H](CC(C)C)C(=O)[C@@]1(C)CO1 [Carfilzomib],65.6
25,CC(C)(C)c1ccc(C(O)CCCN2CCC(C(O)(c3ccccc3)c3ccccc3)CC2)cc1 (stereo not given) [Terfenadine] + CC(C)C[C@H](NC(=O)[C@H](CCc1ccccc1)NC(=O)CN1CCOCC1)C(=O)N[C@@H](Cc1ccccc1)C(=O)N[C@@H](CC(C)C)C(=O)[C@@]1(C)CO1 [Carfilzomib],64.9
